Rows were chosen to be rich in hits. Some 1.5% of all compounds tested hit in one or more screens of this group.
RECQ1 inh – qHTS Assay for Inhibitors of RecQ-Like Dna Helicase 1 (RECQ1); Potency, µM (titrated, usually from 57.3 µM), usual class: inhibitors; RECQ1 DNA unwinding, red fluorescence kinetic read; ATP-dependent DNA helicase Q1 (Homo sapiens), P46063; 240,000 compounds, 0.54% hits; AID 2549, 2010; note: nearly all actives have a fitted effect of over 30% in size
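RECQ1T1 50 nM; forked duplex (20 bp + 30-nt ss tails) 200 nM, ATP 2 mM final; pH 8.0, 2 mM MgCl2, 2.5 ug/ml poly(dI-dC); 15 min compound preincubation; discontinuous kinetic read over 2 h at RT.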
APE1 inh – qHTS Assay for Inhibitors of the Human Apurinic/apyrimidinic Endonuclease 1 (APE1). DNA repair nuclease/redox regulator APEX1 (Homo sapiens), P27695. recombinant APE1, TAMRA/BHQ-2 abasic DNA cleavage fluorescence. Potency, µM (series often up to 65.8 µM), actives largely listed as inhibitors. 350,000 compounds, 0.35% hits; note: nearly all actives have a fitted effect of over 55% in size
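Enzyme (0.75 nM final) and test compound are incubated 15 min at room temperature before adding 50 nM quenched THF abasic-site duplex. Cleavage dequenches TAMRA, followed at 525/598 nm over three reads one minute apart.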
FEN1 inhibitor – qHTS Assay for the Inhibitors of Human Flap endonuclease 1 (FEN1). P39748. Recombinant FEN1 flap cleavage, fluorescence, 15 min. Potency, µM (titrated, usually from 114 µM), hits mostly inhibitors. 390,000 compounds, 0.35% hits; note: nearly all actives have a fitted effect of over 65% in size
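Potency values derive from four-parameter Hill fits of normalized qHTS data. The reaction used 10 nM FEN1 preincubated 15 min at room temperature with compound, then 50 nM DNA substrate, read at 0 and 15 min.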
WRN inhibitor – qHTS for Inhibitors of WRN Helicase; WRN helicase unwinding, fluorescent forked duplex, kinetic; Potency, µM (highest dose often 114 µM), most hits filed as inhibitors; 360,000 compounds, 0.46% hits; AID 651768, 2012; note: nearly all actives have a fitted effect of over 55% in size
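WRN at 20 nM final preincubated with compound 15 min at room temperature; reaction started with 100 nM fluorophore/quencher forked duplex oligonucleotide and 2 mM ATP final. Unwinding followed kinetically by red fluorescence (ex 525, em 598 nm).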
PI5P4K alpha inh – qHTS for Inhibitors of phosphatidylinositol 5-phosphate 4-kinase (PI5P4K); AID 652105, 2013; PI5P4Kalpha enzyme, ADP-Glo luminescence, 60 min; stronger effect = lower value; 330,000 compounds, 1.2% hits; max response, %; active = max response of -50% or lower; inconclusive = between -30% and -50%; inactive = -30% or higher; note: value at the top dose of about 77 µM
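Single end-point luminescence (ADP-Glo) quantified ADP from PI5P4Kalpha turnover; ATP 5 microM final, 1 h at RT, 0.1% CHAPS and 0.28 mM EGTA in HEPES pH 7.4.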
BLM inh – qHTS Assay for Inhibitors of Bloom's syndrome helicase (BLM) | RecQ-like DNA helicase BLM (Homo sapiens), P54132 | recombinant BLM DNA unwinding, fluorescence dequenching | Potency, µM (titrated, usually from 56.1 µM), hits mostly inhibitors | 350,000 compounds, 0.2% hits; note: nearly all actives have a fitted effect of over 35% in size
Target sequence (P54132 whole entry, looked up): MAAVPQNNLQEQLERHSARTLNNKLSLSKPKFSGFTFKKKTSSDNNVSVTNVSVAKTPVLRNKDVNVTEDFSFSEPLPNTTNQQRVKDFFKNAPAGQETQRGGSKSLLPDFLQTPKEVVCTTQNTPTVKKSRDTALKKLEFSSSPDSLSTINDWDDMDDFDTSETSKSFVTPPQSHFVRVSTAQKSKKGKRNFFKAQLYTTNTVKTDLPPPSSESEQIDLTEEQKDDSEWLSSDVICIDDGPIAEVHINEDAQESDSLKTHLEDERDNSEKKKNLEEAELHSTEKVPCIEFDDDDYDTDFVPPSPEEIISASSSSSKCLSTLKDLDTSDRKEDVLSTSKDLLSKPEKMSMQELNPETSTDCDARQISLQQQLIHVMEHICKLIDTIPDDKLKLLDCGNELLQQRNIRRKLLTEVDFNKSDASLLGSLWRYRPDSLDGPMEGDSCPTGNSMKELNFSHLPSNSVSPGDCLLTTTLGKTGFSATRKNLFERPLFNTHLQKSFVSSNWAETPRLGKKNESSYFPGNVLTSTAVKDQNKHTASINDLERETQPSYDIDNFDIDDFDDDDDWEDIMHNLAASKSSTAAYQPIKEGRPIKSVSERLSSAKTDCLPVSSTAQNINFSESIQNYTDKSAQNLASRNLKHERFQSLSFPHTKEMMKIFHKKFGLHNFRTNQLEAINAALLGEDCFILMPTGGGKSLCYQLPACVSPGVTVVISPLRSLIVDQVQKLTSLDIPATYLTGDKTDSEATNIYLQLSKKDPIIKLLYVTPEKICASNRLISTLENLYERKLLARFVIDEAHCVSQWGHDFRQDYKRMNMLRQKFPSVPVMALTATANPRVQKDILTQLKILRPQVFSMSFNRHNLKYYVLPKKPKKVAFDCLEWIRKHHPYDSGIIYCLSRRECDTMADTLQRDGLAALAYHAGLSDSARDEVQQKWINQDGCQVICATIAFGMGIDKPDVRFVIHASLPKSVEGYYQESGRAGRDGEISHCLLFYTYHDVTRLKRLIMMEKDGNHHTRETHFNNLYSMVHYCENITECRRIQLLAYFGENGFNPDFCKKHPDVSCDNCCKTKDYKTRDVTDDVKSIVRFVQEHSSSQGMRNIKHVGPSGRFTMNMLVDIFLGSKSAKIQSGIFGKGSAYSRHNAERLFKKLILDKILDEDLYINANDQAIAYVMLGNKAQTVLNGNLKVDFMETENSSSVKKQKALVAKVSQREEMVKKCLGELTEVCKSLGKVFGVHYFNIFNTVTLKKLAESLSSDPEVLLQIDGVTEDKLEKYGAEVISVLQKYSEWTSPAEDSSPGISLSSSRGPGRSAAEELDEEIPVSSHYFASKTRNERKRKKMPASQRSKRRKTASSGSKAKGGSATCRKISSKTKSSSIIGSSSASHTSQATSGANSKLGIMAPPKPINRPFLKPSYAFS
A number is an active result; . = inactive; ? = inconclusive; / = no result given; [ ] = remark or other dose. Unless noted, calls come from the whole dose curve; as a rule, active = well fitted curve in the direction sought with a large enough effect; inconclusive = small, poorly fitted or top-dose-only effect, or another doubt; inactive = no such curve, though single readings can be large; an effect the other way counts as inactive or inconclusive.

SMILES | RECQ1 inh | APE1 inh | FEN1 inhibitor | WRN inhibitor | PI5P4K alpha inh | BLM inh
C/C(=N\OCc1nc2ccccc2c(=O)n1/N=C/c1cc([N+](=O)[O-])ccc1O)c1ccccc1 | . | . | . | . | -54 | .
Nc1cn(C2OC(CO)C(O)C2O)c(=O)[nH]c1=O (configuration not stated) | / | 19µM | . | . | . | .
Cc1ccc(SSc2cc(C)ccc2N)c(N)c1 | / | . | ? | . | -81 | /
CCn1cc(C(=O)NN)c(=O)c2cc(F)c(N3CCOCC3)cc21 | / | . | ? | 89µM | . | .
Cc1ccc(NC(=O)C2C(c3ccccc3)C2(Cl)Cl)c(C)c1 (configuration not stated) | . | . | . | . | . | .
O=C(O)c1ccc2nc(-c3ccccc3)sc2c1 | . | . | . | . | . | .
Cc1cc(C)n2[nH]c(=O)c(N=Nc3ccccc3)c2n1 | . | . | . | . | . | .
CC(=O)Oc1cccc2c1C(=O)c1c(OC(C)=O)cc(C(=O)O)cc1C2=O | . | . | . | . | -76.3 | .
CCOC(=O)C1=C(C)N(CCCCCC(=O)O)C(=O)NC1c1ccccc1OS(=O)(=O)c1ccc(C)cc1 (configuration not stated) | / | / | . | . | . | /
Cc1cc(=O)[nH]c(SCC(=O)c2ccccc2)c1C#N | . | . | . | . | . | .
CN(C)c1ccc(/C=C/c2ccnc3ccc(F)cc23)cc1 | / | / | . | / | / | /
COC/C=C/C1=CC2=CC(=O)C(C)(OC(=O)c3cnc4ccccc4n3)C(=O)C2=CN1c1ccccc1 (configuration not stated) | . | .[12.4 µM] | . | . | -69.4 | .[12.4 µM]
O=c1c2c3nc4ccccc4nc3n(Cc3ccccc3)c2ncn1Cc1ccco1 | . | . | . | ? | -68.2 | ?
O=C1C=C(c2ccc3cc[nH]c3c2)C[C@@H](c2ccc3c(c2)OCO3)C1 | / | 11.9µM | ? | ? | ? | /
COc1ccc(CN2CCc3nc(N4CCN(c5ccc(F)cc5)CC4)ncc3C2)c(OC)c1OC | / | / | . | / | / | .
CCOC(=O)C1=C(C)N(CCCC(=O)O)C(=O)NC1c1ccccc1OS(=O)(=O)c1ccc(C)cc1 (configuration not stated) | . | . | . | . | -85.2 | .
CN(C)c1ccc(-c2nc3cnccn3c2Nc2cccc(C(F)(F)F)c2)cc1 | / | / | . | / | / | .
CCOc1ccccc1NC(=O)C(=O)c1cc(C)n(-c2ccc(F)cc2)c1C | / | / | . | / | / | .
CCN(CC)c1ccc(C(=C2C=CC(=[N+](CC)CC)C=C2)c2ccc(N(CC)CC)cc2)cc1 | / | / | ? | . | -73 | /
CNc1cc[n+](C)c2ccccc12 | / | / | . | / | / | /
Cc1cc(-n2c(C)cc(C(=O)CSc3[nH]c(=O)cc(C(F)(F)F)c3C#N)c2C)no1 | / | . | . | . | . | /
COc1c(O)c(=O)n2c3ccccc3c3ccnc1c32 | / | . | 11.2µM | . | . | /
O=C1N=C(N2C=CC(=C3C=CNC=C3)C=C2)/C(=C/N=NC(=O)c2ccccc2O)S1 | / | . | ? | . | -61 | .
CCOC1=C2[C@H](c3ccccc3)N(S(=O)(=O)c3ccc(C)cc3)C(C(C)(C)C)[C@H]2C(C#N)(C#N)C(C#N)(C#N)C1 (some centres not stated) | / | / | / | . | -50 | /
CCOC(=O)C(CC)N1CCN(Cc2ccc(F)cc2)C(=O)C1=O (configuration not stated) | / | / | . | / | / | .
SMILES | RECQ1 inh | APE1 inh | FEN1 inhibitor | WRN inhibitor | PI5P4K alpha inh | BLM inh
CC(NC(=O)/C(C#N)=C/c1ccc([N+](=O)[O-])o1)c1ccccc1 (configuration not stated) | / | . | ? | 56.2µM | ? | .
CCCCCCCCCC[n+]1ccc(/C=C/c2c(C)[nH]c3ccccc23)c2ccccc21 | / | / | 45µM | / | / | /
CCOc1cc(CNc2ccc(N3CCCC3)cc2)cc(Cl)c1OC | . | . | . | . | . | .
Cc1ccc(S(=O)(=O)C(CNS(=O)(=O)c2ccc(F)c(C(F)(F)F)c2)c2ccco2)cc1 (configuration not stated) | / | / | . | / | / | .
COc1cc([N+](=O)[O-])c2ncsc2c1 | . | . | . | . | . | .
Cc1ccccc1-c1n[nH]c(=S)n1/N=C/C=C/c1ccco1 | ? | ? | 16µM | ? | -84 | .
COc1cc(NC(=O)Cn2c(C)cc(C)c(C#N)c2=O)cc(OC)c1 | / | / | . | / | / | .
CCc1cccc(C)c1NC(=O)C1CCN(c2nnc(C)c3c(C)n(-c4ccccc4)nc23)CC1 | / | / | . | / | / | .
CC(CC(C)(C)C)CP(=O)(O)CC(C)CC(C)(C)C (configuration not stated) | . | ? | / | / | / | .
c1cc2cc(CNc3nc(NCC4CC4)nc4ccsc34)ccc2o1 | / | / | / | . | ? | /
COc1cc(/C=C2/C(=O)CNC2=O)ccc1O | . | . | . | . | -56 | .
COC1=C/C(=C/c2c(N)n3c(nc2=O)sc2cc(S(C)(=O)=O)ccc23)C=CC1=O | . | . | . | .[11.6 µM] | -76 | .
O=C(O)c1cc2ccccc2c(Cc2c(O)c(C(=O)O)cc3ccccc23)c1O | / | / | 32µM | / | / | /
CCOC(=O)C(=O)Cc1cccnn1 | / | / | . | 50.1µM | . | /
N#CC1=C(N)Oc2c(ccc3cccnc23)C1c1ccccc1 (configuration not stated) | . | . | . | . | . | .
CC(C)c1ccc(Cn2cnc3c(cnn3C(C)(C)C)c2=O)cc1 | / | . | . | / | / | /
